# Compounds without any hit were thinned out: in the full panel of roughly 83,000, 20% have a hit.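 Activity criterion: percent growth below 10, measured after cells in 96-well plates were exposed to a single compound concentration for 48 hours.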 Unmarked numbers belong to inactive results. Active and inactive are the calls of the source.
# Legend:
# Experiment in all cases: NCI-60 one-dose screen, 48 h (100 = growth as untreated, 0 = no growth, -100 = all killed)
# Conditions in all cases: 10 µM unless noted
# NCI-H23 lung = system: NCI-H23 lung
# NCI-H226 lung = system: NCI-H226 lung
# NCI-H322M lung = system: NCI-H322M lung
# HOP-62 NSCLC = system: HOP-62 NSCLC
# NCI-H460 lung = system: NCI-H460 lung
# NCI-H522 lung = system: NCI-H522 lung
# A549/ATCC NSCLC = system: A549/ATCC NSCLC
# 786-0 renal = system: 786-0 renal
# COLO 205 colon = system: COLO 205 colon
# DU-145 prostate = system: DU-145 prostate
# K-562 leukemia = system: K-562 leukemia
# MALME-3M melanoma = system: MALME-3M melanoma
# MDA-MB-231 breast = system: MDA-MB-231 breast
# RXF 393 renal = system: RXF 393 renal
# SF-268 CNS = system: SF-268 CNS
# SF-295 CNS = system: SF-295 CNS
# SF-539 CNS = system: SF-539 CNS
# UACC-257 melanoma = system: UACC-257 melanoma
# M14 melanoma = system: M14 melanoma
SMILES,growth (NCI-H23 lung),growth (NCI-H226 lung),growth (NCI-H322M lung),growth (HOP-62 NSCLC),growth (NCI-H460 lung),growth (NCI-H522 lung),growth (A549/ATCC NSCLC),growth (786-0 renal),growth (COLO 205 colon),growth (DU-145 prostate),growth (K-562 leukemia),growth (MALME-3M melanoma),growth (MDA-MB-231 breast),growth (RXF 393 renal),growth (SF-268 CNS),growth (SF-295 CNS),growth (SF-539 CNS),growth (UACC-257 melanoma),growth (M14 melanoma)
COc1cc2oc(-c3cccc(NC(=O)[C@H](Cc4ccccc4)NC(=O)OC(C)(C)C)c3)cc(=O)c2c(OC)c1OC,39.1%,28%,46.1%,49%,11.5%,30.3%,24.7%,43.8%,33.8%,35.7%,23%,35%,42.7%,31%,62%,36.8%,43.1%,75.5%,51.7%
Clc1cccc(-c2ccc(OCCCN3CCN(c4ccncc4)CC3)cc2)c1,19.1%,41.3%,53.4%,-49.1% (active),-67.5% (active),-4.23% (active),-11.9% (active),-79.5% (active),-86.1% (active),35.2%,-50.3% (active),-87% (active),-83.4% (active),-67.1% (active),33.1%,-80.8% (active),-81.2% (active),25.1%,-64.8% (active)
Cc1ccc(C2=NN(c3nc(-c4cc5ccccc5oc4=O)cs3)C(c3ccc(C)cc3)C2)cc1 (stereo unspecified),95.6%,88.8%,102%,91.2%,120%,100%,109%,110%,111%,113%,101%,91.6%,84.4%,103%,120%,99.6%,93.9%,112%,106%
Cc1cccc(-c2nc(Nc3ccc(C)c(S(N)(=O)=O)c3)c3ccccc3n2)c1,12.9%,41.9%,34%,76.1%,19%,-30.5% (active),26.5%,10.8%,37.8%,53.2%,7.2% (active),46.6%,10.9%,22.6%,50.9%,5.63% (active),9.73% (active),76.4%,31.4%
